In the supplement of paper PMC6555819:

Each sequence was assayed on RARg:RXRa (NR concentration 270 nM, RXRa partner concentration 90 nM) (assay: PBM binding z-score (relative to random genomic background probes); higher = stronger binding; sequences stand for … in GC…GCGATTGACAGCGTAGAATGAAGG).
Summary of the method: (§1)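 Antibodies against each partner of ligand-free nuclear receptor dimers (one per run) detected binding on custom Agilent 4×180K protein-binding microarrays after 1 h incubation. The double-stranded probes had 34-nt variable regions carrying direct-repeat seeds, single-nucleotide variants, half-site ablations and random human genomic background sequences. Binding z-scores, from regression-normalized fluorescence, use the random background probes as reference.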
AGTATGAGGTTATTAAGATCAGGGAATTGCGGTC was tested, and the PBM binding z-score was 1.27. Sequence TCTTGTAGATCAACAGGAGGTTTAGAAAGATCGA has a PBM binding z-score of -0.145. With TCGAGTAGGTTAGTCGGGTCATTCAGCCAACATA the PBM binding z-score was 1.93. CCTCGGAGGAAAACAGGAGGTCAGAGCTGCCAGA gave a PBM binding z-score of 1.32. CCTACTGGGCCATAGGTCATTGATTCCAATGCTC was tested, and the PBM binding z-score was 2.89. CCTAGTTGGACAGGAGGTCACACACCGGATATGA was tested, and the PBM binding z-score was 4.2. CATAGTTGGTCAGGAGGTCACACACCGGATATGA showed a PBM binding z-score of 5.09. CCTTACGGGTCACGAGGTAATAGCACGACGAGCG showed a PBM binding z-score of 5.87. TGGAGTAGGTTACCAATGGGGCATTCAGCTTTCT showed a PBM binding z-score of 1.4. GCGACTGGGGCAAAGCAGTTTACCATAAGGTTGG was tested, and the PBM binding z-score was 0.073. Work on CCTTACGGGTCACTGACAGGTTATAACATTTGGA yielded a PBM binding z-score of 5.87. Sequence CTCGAAAGGGCGGTTGAGGTGAGTATACGGATAA has a PBM binding z-score of 0.317. CTCGAAAGGTCGCTTGAGGTGAGTATACGGATAA showed a PBM binding z-score of 3.95. CCTACTGGGCCAAAAAGGTCGTTGATGCCGATAA showed a PBM binding z-score of 1.18. In the case of CCGACAGGGGCAAGGTTACCATAACGCACAGCCA, the PBM binding z-score is reported as 1.58. Work on CCTAGTTGGTCAGGAGGTCACCCACCGGATATGA yielded a PBM binding z-score of 4.91. For GCATATAGGTAATACAAGGTGTAAGTCCGATTGT, the PBM binding z-score was -0.0828. In the case of AACTCTAGGTAACAAGTTCAGTGAAAGAGAGGAC, the PBM binding z-score is reported as 1.03. Work on CCTGCTAGGCCATGGTCAGCTAATCTACAGTATG yielded a PBM binding z-score of -0.00744. Work on AGTCAAAGTTAATCTAGGTAACGTAAGATATGCT yielded a PBM binding z-score of 0.152. CATACAGGGTCAGCTAGGTCAGAGTAGGGACGGC gave a PBM binding z-score of 5.09. Sequence CCTAGCAGGCCAATCTGGGTCAGTCAAGGCTTGA has a PBM binding z-score of 0.465. ATATGTAGGTTAAGGGTCATTCATGTTGGTTCGC gave a PBM binding z-score of 4.74. TTACTAAGGTGAGCTGAGGTCGTTGATCCAACTC was tested, and the PBM binding z-score was 1.39. In the case of CAAACTAGGTCAAGGTCAAAGCCGGTTTGTGCCA, the PBM binding z-score is reported as 6.1. Work on CCTACTGGTCCAAAAAGGTCATTGATGCCGATAA yielded a PBM binding z-score of 4.42. With TCATATACGTAAAAGGTGAAAGTCGGTGTGGTAA the PBM binding z-score was 1.27. ACTAGCAGGCCAAGTTTGGGTTACTCAAACAAAG was tested, and the PBM binding z-score was 0.339. ATCTCTGGGTAAAGTTCAGTGAAAGATCGATAGA was tested, and the PBM binding z-score was 2.19. With CCTGCTAGGTCAATTGTCAGCTAAAGCAGCTCGC the PBM binding z-score was 3.24. ACTATTAGTTGACTTAGGGCAACCTATACGACGC showed a PBM binding z-score of 0.744. CGAACTAGGTCTTCCAGGACAGTGAATACATTGA was tested, and the PBM binding z-score was 0.154. CCTTGCGGGTCACTCCAGGTTATAGCATCGGAGT showed a PBM binding z-score of 3.99. With CCGAGTAGGCTATGGGGCATTCAGGCAACGGTGA the PBM binding z-score was -0.57. CAGCCTAGGTCAGGGCCAGAATAGGAGGAACGTT showed a PBM binding z-score of 2.81. Sequence AGTAAAAGTTCATCTAGGTAACGTAAGATATGCT has a PBM binding z-score of 4.68. For CATAAAGGGTCAGCTAGGCCAGAGTAGGGACGGC, the PBM binding z-score was 5.41. Work on CGAACTAGGTCAAGGACACTGAATCTCCGCACGC yielded a PBM binding z-score of 3.94. Sequence GTACCAAGGTGAATAGGTCGTTTATGAGTAGGCG has a PBM binding z-score of 2.69. Sequence AGTCAAAGTTCAGGACGAGGTAACGCAAAGCACG has a PBM binding z-score of 4.76.

What follows are sequences tested on RARg homodimer (NR concentration 270 nM) in the same assay as above.
Summary of the method: as §1
AGTATGAGGTTATTAAGATCAGGGAATTGCGGTC showed a PBM binding z-score of 1.09. For TCTTGTAGATCAACAGGAGGTTTAGAAAGATCGA, the PBM binding z-score was -0.083. TCGAGTAGGTTAGTCGGGTCATTCAGCCAACATA showed a PBM binding z-score of 1.5. Work on CCTCGGAGGAAAACAGGAGGTCAGAGCTGCCAGA yielded a PBM binding z-score of 1.3. With CCTACTGGGCCATAGGTCATTGATTCCAATGCTC the PBM binding z-score was 1.95. In the case of CCTAGTTGGACAGGAGGTCACACACCGGATATGA, the PBM binding z-score is reported as 3.71. CATAGTTGGTCAGGAGGTCACACACCGGATATGA gave a PBM binding z-score of 4.47. In the case of CCTTACGGGTCACGAGGTAATAGCACGACGAGCG, the PBM binding z-score is reported as 5.34. TGGAGTAGGTTACCAATGGGGCATTCAGCTTTCT showed a PBM binding z-score of 0.805. Work on GCGACTGGGGCAAAGCAGTTTACCATAAGGTTGG yielded a PBM binding z-score of 0.187. Work on CCTTACGGGTCACTGACAGGTTATAACATTTGGA yielded a PBM binding z-score of 4.56. Sequence CTCGAAAGGGCGGTTGAGGTGAGTATACGGATAA has a PBM binding z-score of 0.636. Sequence CTCGAAAGGTCGCTTGAGGTGAGTATACGGATAA has a PBM binding z-score of 3.9. Sequence CCTACTGGGCCAAAAAGGTCGTTGATGCCGATAA has a PBM binding z-score of 0.763. With CCGACAGGGGCAAGGTTACCATAACGCACAGCCA the PBM binding z-score was 1.94. CCTAGTTGGTCAGGAGGTCACCCACCGGATATGA gave a PBM binding z-score of 4.4. In the case of GCATATAGGTAATACAAGGTGTAAGTCCGATTGT, the PBM binding z-score is reported as 0.241. AACTCTAGGTAACAAGTTCAGTGAAAGAGAGGAC was tested, and the PBM binding z-score was 1.2. CCTGCTAGGCCATGGTCAGCTAATCTACAGTATG showed a PBM binding z-score of 0.586. AGTCAAAGTTAATCTAGGTAACGTAAGATATGCT gave a PBM binding z-score of 0.434. CATACAGGGTCAGCTAGGTCAGAGTAGGGACGGC gave a PBM binding z-score of 5.08. CCTAGCAGGCCAATCTGGGTCAGTCAAGGCTTGA was tested, and the PBM binding z-score was 1.02. ATATGTAGGTTAAGGGTCATTCATGTTGGTTCGC was tested, and the PBM binding z-score was 3.5. For TTACTAAGGTGAGCTGAGGTCGTTGATCCAACTC, the PBM binding z-score was 1.38. CAAACTAGGTCAAGGTCAAAGCCGGTTTGTGCCA gave a PBM binding z-score of 6.74. For CCTACTGGTCCAAAAAGGTCATTGATGCCGATAA, the PBM binding z-score was 4.17. With TCATATACGTAAAAGGTGAAAGTCGGTGTGGTAA the PBM binding z-score was 0.986. With ACTAGCAGGCCAAGTTTGGGTTACTCAAACAAAG the PBM binding z-score was 0.295. In the case of ATCTCTGGGTAAAGTTCAGTGAAAGATCGATAGA, the PBM binding z-score is reported as 2.4. CCTGCTAGGTCAATTGTCAGCTAAAGCAGCTCGC showed a PBM binding z-score of 3.98. ACTATTAGTTGACTTAGGGCAACCTATACGACGC was tested, and the PBM binding z-score was 1.05. CGAACTAGGTCTTCCAGGACAGTGAATACATTGA gave a PBM binding z-score of 0.415. With CCTTGCGGGTCACTCCAGGTTATAGCATCGGAGT the PBM binding z-score was 3.63. With CCGAGTAGGCTATGGGGCATTCAGGCAACGGTGA the PBM binding z-score was -0.466. CAGCCTAGGTCAGGGCCAGAATAGGAGGAACGTT showed a PBM binding z-score of 3.54. With AGTAAAAGTTCATCTAGGTAACGTAAGATATGCT the PBM binding z-score was 5.23. For CATAAAGGGTCAGCTAGGCCAGAGTAGGGACGGC, the PBM binding z-score was 6.23. CGAACTAGGTCAAGGACACTGAATCTCCGCACGC was tested, and the PBM binding z-score was 4.67. GTACCAAGGTGAATAGGTCGTTTATGAGTAGGCG showed a PBM binding z-score of 1.2. AGTCAAAGTTCAGGACGAGGTAACGCAAAGCACG gave a PBM binding z-score of 4.54.
